# Measurements taken from PubChem BioAssay AID602392 (National Center for Advancing Translational Sciences (NCATS), 2012).
# “And” between values parts separate entries of the source, which are not always exact repeats. Identical values can stand only once. The source made the active and inactive calls. The call rests on the fitted dose curve.
# Biological target: 4'-phosphopantetheinyl transferase Sfp (Bacillus subtilis (strain 168)) (UniProt P39135)
# Assay: qHTS Assay for Inhibitors of Bacillus subtilis Sfp phosphopantetheinyl transferase (PPTase): Label Free Assay for SAR
# Settings: purified Sfp with carrier protein, gel densitometry, 30 min
# From the text: The covalent attachment of a phosphopantetheinyl (4'-PP) arm to a variety of synthases and other proteins is a key posttranslational protein modification. The 4'-PP is installed on the proteins post-translationally from coenzyme A (CoA) on a conserved serine residue by action of phosphopantetheinyl transferase (PPTase) enzymes. Phosphopantetheinylation is essential for synthase activity, and removal of the PPTase gene precludes natural product synthesis in microorganisms, or in the case of fatty acid biosynthesis, renders the organism unviable. PPTase enzymes belong to a distinct structural superfamily. Within bacteria, these enzymes are grouped into two classes based upon primary structure, the AcpS-Type and Sfp-Type PPTases.
# Sfp-type PPTases, corresponding to an activator of surfactin production in Bacillus subtilis, are responsible for modifying type I polyketide and nonribosomal peptide synthases of prokaryotes. Sfp-type PPTases are responsible for the activation of a variety of pathogen-associated virulence factors. Among these compounds are toxins such as mycolactone from Mycobacterium ulcerans, siderophores such as vibriobactin from Vibrio cholerae or mycobactin from Mycobacterium tuberculosis, as well as the mycolic acids which form the waxy cell wall of Mycobacteria. The biosyntheses of these natural products are considered attractive targets for drug design.
# In search of small molecule Sfp-PPTase inhibitors, a fluorescence quenching assay was developed for detection of Bacillus subtilis Sfp-PPTase enzymatic activity in a miniaturized high-throughput format. The consensus ybbr acceptor peptide […] was N-terminally labeled with Black Hole Quencher-2 (BHQ-2) and used in combination with rhodamine-labeled coenzyme A as a co-substrate.
# This project seeks to identify inhibitors of Sfp phosphopantetheinyl transferase. The primary and secondary screens both utilized a rhodamine-modified CoA substrate. This experiment sought to confirm compound activity in a biochemical assay using the natural nucleotide substrate in conjunction with a whole-protein acceptor. We employed polyacrylamide gel electrophoresis in the presence of modest urea concentrations to achieve a conformationally sensitive separation of the apo- and holo- states of the acyl carrier protein (ACP) from E. coli [Rock, 1981, Cronan 1982]. Under conditions of limiting Sfp concentrations, quantitative determinations of enzyme activity can be made from images of the gels after treatment with an appropriately sensitive protein stain.
# NIH Chemical Genomics Center [NCGC]
# NIH Molecular Libraries Probe Centers Network [MLPCN]
# Assay Submitter (PI): Michale Burkart, University of California, San Diego
# Preparation of apo-ACP substrate.
# A derivative of the AcpP locus from E. coli K12 containing a C-terminal fusion to a hexahistidine tag is expressed and purified from E.coli BL21(DE3) following standard procedures, (27) providing a mixture of the apo- and holo- forms of ACP in a ratio 3:2; as judged by UREA-PAGE. The resulting mixture (10 mg/ml) is reduced overnight in PBS buffer containing 10 mM DTT, and excess reducing agent removed by passage over a PD6 desalting column (Bio-Rad Laboratories, Hercules, CA). The sample is immediately pooled with an equal volume of activated thiol sepharose 4B (cat #17-0640-01, GE Healthcare, Piscataway, NJ) prepared according to the manufacturers recommendations; and the slurry agitated gently overnight at 4 deg C. The slurry was decanted into a disposable chromatography column and washed with 3 volumes of PBS. The filtrate and washes were pooled, concentrated, and the process iterated once to provide a solution of ACP that was >98% apo-form as judged by conformationally sensitive UREA-PAGE.
# Label-free gel assay for phosphopantetheinylation.
# Test compound (0.5 ul) dissolved in DMSO was added to 1.33 X enzyme solution (15 ul) containing 66 nM Sfp, 66 mM HEPES*Na pH 7.6, 13.3 mM MgCl2, 0.0133% NP40, and 1.33 mg/ml BSA. […]
SMILES,outcome,Potency
S=C(Nc1ccccn1)c1ccccn1,inactive,–
C(=C1\Nn2c(COc3ccccc3)nnc2S1)/c1ccccc1,–,27.8 µM (active)
Cc1ccnc(NC(=S)N2CCN(c3ccc(Br)cc3)CC2)c1,–,83.3 µM (active)
CC(C)(C)Cc1nnc(NC(=O)CSc2ccccc2)s1,inactive,–
O=C(Nc1nnc(COc2ccc(Cl)cc2)s1)c1ccco1,–,9.26 µM (active)
CN(C)c1ccc(C(=S)N2CCN(Cc3ccccc3)CC2)cc1,–,27.8 µM (active)
CCOC(=O)c1cc(-c2ccccc2)sc1NC(=O)c1ccc(OC)cc1,inactive,–
CCOC(=O)c1c(-c2ccc(C)o2)csc1NC(=O)CSc1nnnn1-c1ccccc1,–,27.8 µM (active)
COc1ccc(N2CCN(C(=S)Nc3cc(C)ccn3)CC2)cc1,–,83.3 µM (active)
Cc1ccnc(NC(=S)N2CCN(c3cccc(C(F)(F)F)c3)CC2)c1,–,83.3 µM (active) and 3.09 µM (active)
O=C(Nc1nnc(COc2ccc(Cl)cc2)s1)c1cccs1,–,250 µM (active)
CCc1c(C)sc(NC(=O)C2CCCCC2C(=O)O)c1C(N)=O (configuration not stated),inactive,–
